In the library only some 19% were active in any assay of this set; here they are far more common.
HT1080NT lethal – kills 2HG-producing HT-1080-NT fibrosarcoma cells; 1.6% of 360,000 active; Potency, µM (series often up to 46.1 µM), hits mostly cytotoxic; AID 686970; HT-1080-NT fibrosarcoma viability, CellTiter-Glo ATP luminescence, 48 h;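 further: NT is the 2HG producing partner of a matched IDH1 knockdown line; nearly all actives have a fitted effect of over 55% in size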
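HT-1080-NT; 750 cells/well; 5% FBS RPMI; 48 h compound, 37 degrees C; CellTiter-Glo luminescence; curve fitting and curve-class assignment.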
DT40 TDP1 CPT – DT40-hTDP1 cell growth loss with CPT. chicken DT40 Tdp1-/-;hTDP1 cells + 20 nM CPT, ATP luminescence, 48 h. Potency, µM (top dose mostly 46.2 µM), most hits filed as inhibitors. 12% of 420,000 active; further: nearly all actives have a fitted effect of over 55% in size
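Chicken DT40 Tdp1-/- cells stably complemented with human TDP1 were seeded at 400 cells/well in medium containing 20 nM camptothecin, exposed to pin-transferred compounds, and grown at 37 °C for at least 48 hr. Viability was read as ATP luminescence.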
IL1B secr inh – inhibitors of inflammasome signaling (IL-1 beta secretion) | THP-1 LPS/ATP IL-1B secretion, AlphaLISA, 16 h; active compounds read low | activity change, % at 57.5 µM | 4.7% of 360,000 active | AID 743279; in the data active means activity change below about -50%; inconclusive means mostly about -30% to -49%
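THP-1 cells pretreated 1 hr with compounds (up to 57.5 uM final), then stimulated with LPS (250 ng/mL final) plus ATP (1.25 mM final); secreted IL-1B measured by AlphaLISA after 16 hr, decreased signal indicating inhibition.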
HT1080 IDH1KD tx – HT-1080 IDH1 knockdown cell toxicity (counter line). HT-1080 IDH1 knockdown viability, ATP luminescence, 48 h. Potency, µM (series often up to 46.1 µM), most hits filed as cytotoxic. 2% of 360,000 active
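Viability of IDH1-knockdown HT-1080 fibrosarcoma cells was assessed by CellTiter-Glo after 48 h at 37 °C with titrated compound; concentration-effect curves were classified by fit quality and response size.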
ELG1 DNA repair – blocks ELG1-dependent DNA repair in HEK293T cells; 2.3% of 330,000 active; Potency, µM (titrated, usually from 46.1 µM), usual class: inhibitors; AID 504467; HEK293T ELG1-luciferase reporter, luminescence, 16 h; DNA damage induced by 5-fluorouridine; further: nearly all actives have a fitted effect of over 55% in size
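Cells (2,000 per well) received 5-fluorouridine plus test compound or DMSO and were incubated 16 hr at 37 °C, 5% CO2. Luciferase activity was read by luminescence 30 min after ONE-Glo addition; signal suppression marked inhibition of damage-induced ELG1 function.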
TDP1 cell noCPT – qHTS for Inhibitors of human tyrosyl-DNA phosphodiesterase 1 (TDP1): qHTS in cells in absence of CPT; DT40 Tdp1-/- hTDP1 cells, no CPT, ATP luminescence, 48 h; Potency, µM (top dose mostly 46.2 µM), most hits filed as inhibitors; 15% of 420,000 active; AID 686978, 2013; further: nearly all actives have a fitted effect of over 55% in size
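Growth kinetics read by CellTiter-Glo luminescence after ≥48 hr at 37 °C. Cells: DT40 Tdp1-/- stably carrying human TDP1, 400 per well, compound exposure in the absence of CPT (DMSO vehicle).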
Hits are given with their value; 0 = inactive; ? = inconclusive; - = not tested or not shown; [ ] = remark or other dose. Unless noted, the call rests on the fitted dose curve; in most records, active means well fitted curve in the direction sought with a large enough effect; inconclusive means small, poorly fitted or top-dose-only effect, or another doubt; inactive means no such curve, though single readings can be large; an effect the other way counts as inactive or inconclusive.

SMILES | HT1080NT lethal | DT40 TDP1 CPT | IL1B secr inh | HT1080 IDH1KD tx | ELG1 DNA repair | TDP1 cell noCPT
COc1ccccc1Cc1c(-c2cccc(Cl)c2)nc2ccc(C)cn12 | ? | 18µM | 0 | ? | - | 15µM
CCOC(=O)C1=C(CNCc2ccc(C)cc2)NC(=O)NC1c1ccc(OC)cc1 (centres undefined) | ? | 21µM | 0 | 9.2µM | 0 | 21µM
Cc1c(NC(=O)c2cccc(NC(=O)COc3ccc(C#N)cc3)c2)c(=O)n(-c2ccccc2)n1C | 0 | 0 | 0 | 0 | ? | 0
CN(C)C(=O)c1cccc(-c2ccc3nncn3c2)c1 | 0 | 0 | 0 | 0 | - | 0
CC(=O)c1cccc(NC(=O)C2(C)Cc3c(-c4cccc(C(F)(F)F)c4)ccnc3O2)c1 (centres undefined) | ? | 16µM | 0 | ? | - | 23µM
C[C@H]1CN(S(=O)(=O)c2c(F)cccc2F)CCN1S(=O)(=O)c1ccc2c(c1)OCCO2 | - | - | - | - | 0 | -
CC(C)C[C@H]1CNC(=S)N1CC1CCCN1C[C@H](Cc1ccccc1)N1C[C@H](Cc2ccccc2)N(CC2CCCCC2)C1=S (some centres undefined) | 0 | ? | ? | ? | - | ?
O=C(c1[nH]c(C(F)(F)F)nc1-c1ccccc1)N1CCN(c2cccc(C(F)(F)F)n2)CC1 | 1.3µM | 4.6µM | 0 | 1.8µM | - | 4.6µM
Cc1cccc(N2CCN(c3ccc4cc(S(=O)(=O)N5CCC(C)CC5)ccc4n3)CC2C)c1 (centres undefined) | - | 0 | - | - | - | 0
CCOc1ccc2nc(NC(=O)c3nc(SC(C)C)ncc3Cl)sc2c1 | - | 9.2µM | - | - | - | 8.2µM
Cc1ccc(OCC(=O)Nc2cccc(S(=O)(=O)N3CCCC3)c2)cc1C | 0 | 0 | 0 | 0 | - | ?
COCCN(C(=O)COC(=O)CCOc1cccc(C)c1)c1c(N)n(Cc2ccccc2)c(=O)[nH]c1=O | 0 | 0 | 0 | 0 | 0 | 0
CCn1c(=N)n(CC(=O)c2ccc(OC)c(OC)c2)c2ccccc21 | 0 | ? | 0 | ? | 0 | ?
CCOc1ccccc1NC(=O)c1nc(SC(C)C)ncc1Cl | - | ? | - | - | - | 18µM
Cc1ccc(C(=O)C(c2ccccc2)N2Cc3ccccc3C2=N)cc1 (centres undefined) | ? | 10µM | -81 | ? | ? | 8.2µM
CCOc1cccc2sc(N(CCN(C)C)C(=O)c3ccc4ccccc4c3)nc12 | 0 | ? | -100.9 | 0 | 0 | ?
CCCCN(C)CCCNC(=O)C1CCN(S(=O)(=O)CCC)CC1 | - | 0 | - | - | - | 0
CCc1nc2c(OCc3cc(Cl)cc(Cl)c3)cccn2c1N(C)C(=O)c1ccccc1F | 18.4µM | ? | -58.1 | ? | - | ?
O=C(CCn1cnc2onc(-c3ccc(F)cc3)c2c1=O)Nc1ccc(F)c(Cl)c1 | - | 13µM | - | - | - | 15µM
CC1Cc2ccccc2N1C(=O)CSc1nnc(N)s1 (centres undefined) | 0 | 0 | 0 | 0 | 0 | 0
CC1(C)Cc2nc(NC3CCCCC3)c(C#N)cc2CO1 | 0 | ? | 0 | 0 | 0 | 23µM
COc1ccc(NC(=O)c2cc(-c3ccccn3)nc3ccccc23)c(OC)c1 | 0 | 29.1µM | ? | 0 | 8.2µM | 14.6µM
CN(C)C(=O)c1ccc(-c2cc(NCc3ccccc3)ncn2)cc1 | - | 0 | - | - | - | 0
CCCCCCCCCCCCCCCC(=O)OCC(COP(=O)(O)O)OC(=O)CCCCCCCCCCCCCCC (centres undefined) | - | 0[4.12 µM] | - | - | - | 0[4.12 µM]
COC(CN(C(=O)CCl)C(C(=O)NC1CCCCC1)c1ccc(C)cc1)OC (centres undefined) | 0 | 16µM | -93 | 0 | 0 | 13µM
Cc1ccc(N(Cc2ccc(C(=O)NCCSc3ccccn3)cc2)S(C)(=O)=O)cc1C | 0 | ? | 0 | 0 | 9.2µM | ?
CCN(Cc1ccccc1)C(=O)CN(c1ccc(OC)cc1)S(=O)(=O)c1c(C)nn(C)c1C | - | 0 | - | - | - | ?
Cc1cc(Oc2c(C(F)(F)F)oc3c(CN4CCC(C)CC4)c(O)ccc3c2=O)cc(C)c1Cl | - | 0 | - | - | - | 0
O=C(O)CCCn1cc(NC(=O)c2ccc(Br)o2)cn1 | 0 | 0 | 0 | 0 | 0 | 0
